Data reported in PubChem BioAssay (EPA / NIEHS).
“And” between values parts separate entries of the source, which are not always exact repeats. Identical values can stand only once. Inconclusive results are not listed. Some structures have more than one record in an assay (separate samples or runs), and their calls can disagree. The source made the active and inactive calls. The calls were made as follows: active = hit-call score of the fitted dose curve at least 0.9, where 1 is the maximum; inconclusive = response in the unintended direction; inactive = score below 0.9.

Tests used:
[1] = molecular target: rat CYP2C11, Cyp2c11 (gene 29277) (UniProt P08683); test: NVS_ADME_rCYP2C11: NovaScreen (NVS) CYP450-related Enzyme Activity (ADME) Assay for rat CYP2C11 (AID 2283118)
Sequence of rat CYP2C11, Cyp2c11 (gene 29277) (P08683 whole entry, looked up): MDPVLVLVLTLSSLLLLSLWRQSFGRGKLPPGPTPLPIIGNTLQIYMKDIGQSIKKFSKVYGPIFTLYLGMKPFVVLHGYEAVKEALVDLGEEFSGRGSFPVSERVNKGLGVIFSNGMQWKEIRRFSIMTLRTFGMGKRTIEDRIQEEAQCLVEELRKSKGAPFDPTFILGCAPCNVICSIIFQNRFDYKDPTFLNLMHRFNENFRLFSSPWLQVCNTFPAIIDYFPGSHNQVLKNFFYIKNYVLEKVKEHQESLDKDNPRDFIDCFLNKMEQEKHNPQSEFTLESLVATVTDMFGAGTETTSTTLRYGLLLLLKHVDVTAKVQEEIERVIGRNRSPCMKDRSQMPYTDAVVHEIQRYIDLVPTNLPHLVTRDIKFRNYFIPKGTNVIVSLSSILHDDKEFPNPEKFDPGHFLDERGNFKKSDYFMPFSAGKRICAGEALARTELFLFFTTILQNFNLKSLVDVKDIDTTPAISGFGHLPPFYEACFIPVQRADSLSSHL
Method in brief: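 Cell-free recombinant rat enzyme with fluorescent substrate; readout 0.33 h after dosing, loss of signal versus acetonitrile control. Initial duplicate single-point at 10 uM; actives rerun in concentration series.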

[2] = system: rat CYP3A1, gene 25642; test: NVS_ADME_rCYP3A1: NovaScreen (NVS) CYP450-related Enzyme Activity (ADME) Assay for rat CYP3A1 (AID 2283126)
Method in brief: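 Cell-free recombinant CYP assay with fluorescent substrate, read 0.5 h after dosing. Screened at 10 uM in duplicate, hits at up to 20 uM in concentration-response; loss of signal versus acetonitrile baseline.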

[3] = molecular target: human AMP-activated Protein Kinase, alpha 1 (AMPKa1), PRKAA1 (gene 5562) (UniProt Q13131); test: NVS_ENZ_hAMPKa1: NovaScreen (NVS) Enzymatic Assay for human AMP-activated Protein Kinase, alpha 1 (AMPKa1) (AID 2283130)
Sequence of human AMP-activated Protein Kinase, alpha 1 (AMPKa1), PRKAA1 (gene 5562) (Q13131 whole entry, looked up): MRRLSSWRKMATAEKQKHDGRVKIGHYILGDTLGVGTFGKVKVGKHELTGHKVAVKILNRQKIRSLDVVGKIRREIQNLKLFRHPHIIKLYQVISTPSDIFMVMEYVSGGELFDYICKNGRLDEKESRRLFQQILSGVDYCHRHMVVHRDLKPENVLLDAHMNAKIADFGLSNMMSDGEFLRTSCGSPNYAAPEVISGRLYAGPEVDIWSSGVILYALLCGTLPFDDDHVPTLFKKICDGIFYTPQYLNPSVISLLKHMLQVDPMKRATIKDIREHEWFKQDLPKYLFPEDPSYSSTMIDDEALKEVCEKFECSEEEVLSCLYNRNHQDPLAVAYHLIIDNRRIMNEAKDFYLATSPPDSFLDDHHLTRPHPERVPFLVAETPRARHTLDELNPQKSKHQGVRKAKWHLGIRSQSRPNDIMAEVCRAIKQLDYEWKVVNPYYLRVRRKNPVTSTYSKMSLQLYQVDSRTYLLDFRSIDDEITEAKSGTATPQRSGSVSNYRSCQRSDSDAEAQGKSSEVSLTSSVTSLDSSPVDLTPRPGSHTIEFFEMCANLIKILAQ
Method in brief: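 Recombinant human AMPKα1 activity was measured cell-free by fluorescent substrate conversion with electrophoretic mobility-shift separation, 1 h after dosing. Duplicate single-point screening was at 25 uM; actives (≥30% inhibition) were retested in concentration-response up to 50 uM.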

[4] = molecular target: Caspase-1 (Homo sapiens) (UniProt P29466); test: NVS_ENZ_hCASP1: NovaScreen (NVS) Enzymatic Assay for human Caspase 1 (CASP1) (AID 2283132)
Sequence of Caspase-1 (Homo sapiens) (P29466 whole entry, looked up): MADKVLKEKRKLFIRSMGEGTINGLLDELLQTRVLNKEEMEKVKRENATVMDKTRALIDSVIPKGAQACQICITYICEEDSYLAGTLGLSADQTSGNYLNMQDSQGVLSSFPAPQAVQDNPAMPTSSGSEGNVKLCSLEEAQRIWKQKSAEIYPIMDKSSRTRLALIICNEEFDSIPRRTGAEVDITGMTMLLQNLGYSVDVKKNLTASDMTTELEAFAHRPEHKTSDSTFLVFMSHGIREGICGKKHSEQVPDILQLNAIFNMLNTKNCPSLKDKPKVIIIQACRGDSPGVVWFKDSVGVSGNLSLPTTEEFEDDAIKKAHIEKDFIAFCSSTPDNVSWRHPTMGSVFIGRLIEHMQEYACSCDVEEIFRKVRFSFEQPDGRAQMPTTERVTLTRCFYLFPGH
Method in brief: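 Cell-free enzymatic assay with E. coli-expressed recombinant protein; fluorescence intensity read 1 hour after dosing. Single-concentration duplicate screen at 25 uM, then concentration-response up to 50 uM; activity fitted relative to DMSO, loss of signal meaning inhibition.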

[5] = molecular target: human Caspase 10 (CASP10), CASP10 (gene 843) (UniProt Q92851); test: NVS_ENZ_hCASP10: NovaScreen (NVS) Enzymatic Assay for human Caspase 10 (CASP10) (AID 2283133)
Sequence of human Caspase 10 (CASP10), CASP10 (gene 843) (Q92851 whole entry, looked up): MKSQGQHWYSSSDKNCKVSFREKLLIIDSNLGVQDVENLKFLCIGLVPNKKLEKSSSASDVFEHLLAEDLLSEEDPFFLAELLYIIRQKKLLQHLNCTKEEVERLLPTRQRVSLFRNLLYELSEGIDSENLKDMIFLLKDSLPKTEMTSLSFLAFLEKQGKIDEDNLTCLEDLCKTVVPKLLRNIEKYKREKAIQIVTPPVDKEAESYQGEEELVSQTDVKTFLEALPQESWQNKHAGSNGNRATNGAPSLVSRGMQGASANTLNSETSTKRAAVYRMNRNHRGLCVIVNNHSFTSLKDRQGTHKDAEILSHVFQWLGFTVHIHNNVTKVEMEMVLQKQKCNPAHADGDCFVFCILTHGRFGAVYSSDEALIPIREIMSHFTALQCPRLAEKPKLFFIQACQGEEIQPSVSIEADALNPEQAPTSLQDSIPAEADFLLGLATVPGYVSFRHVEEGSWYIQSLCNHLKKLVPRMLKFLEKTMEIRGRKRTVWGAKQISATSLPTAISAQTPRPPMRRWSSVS
Method in brief: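 Recombinant human caspase-10 from E. coli, cell-free fluorogenic substrate assay read 1 h after dosing. Primary duplicate screen at 25 uM; hits (e.g. ≥30% inhibition) run singly in concentration-response up to 50 uM, normalised to DMSO.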

[6] = molecular target: human Acid Phosphatase 1 (ACP1), ACP1 (gene 52) (UniProt P24666); test: NVS_ENZ_hACP1: NovaScreen (NVS) Enzymatic Assay for human Acid Phosphatase 1 (ACP1) (AID 2283136)
Method in brief: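 Recombinant enzyme expressed in Sf9 cells, tested cell-free; activity read by fluorescence with electrophoretic mobility shift separation of substrate and product, 1.5 h after dosing. Primary screen in duplicate at 25 uM, actives then run in concentration series; loss of signal versus DMSO.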

[7] = molecular target: human Caspase 5 (CASP5), CASP5 (gene 838) (UniProt P51878); test: NVS_ENZ_hCASP5: NovaScreen (NVS) Enzymatic Assay for human Caspase 5 (CASP5) (AID 2283137)
Method in brief: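 Cell-free protease assay with bacterially expressed CASP5 and a fluorescent substrate, measured at 2 h. Values fitted relative to DMSO as baseline, from concentration-response series topping at 50 uM.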

[8] = molecular target: human AKT serine/threonine Kinase 1 (AKT1), AKT1 (gene 207) (UniProt P31749); test: NVS_ENZ_hAKT1: NovaScreen (NVS) Enzymatic Assay for human AKT serine/threonine Kinase 1 (AKT1) (AID 2283138)
Method in brief: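 Signal loss relative to DMSO, measured by fluorescence after electrophoretic separation of substrate and product, indicates inhibition of recombinant enzyme. Readings at 1 h; screening at 25 uM, follow-up curves up to 50 uM.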

[9] = molecular target: human Beta-secretase (BACE), BACE1 (gene 23621) (UniProt P56817); test: NVS_ENZ_hBACE: NovaScreen (NVS) Enzymatic Assay for human Beta-secretase (BACE) (AID 2283140);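 also: hits are inhibitors that reduce fluorescent substrate signal versus DMSO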
Sequence of human Beta-secretase (BACE), BACE1 (gene 23621) (P56817 whole entry, looked up): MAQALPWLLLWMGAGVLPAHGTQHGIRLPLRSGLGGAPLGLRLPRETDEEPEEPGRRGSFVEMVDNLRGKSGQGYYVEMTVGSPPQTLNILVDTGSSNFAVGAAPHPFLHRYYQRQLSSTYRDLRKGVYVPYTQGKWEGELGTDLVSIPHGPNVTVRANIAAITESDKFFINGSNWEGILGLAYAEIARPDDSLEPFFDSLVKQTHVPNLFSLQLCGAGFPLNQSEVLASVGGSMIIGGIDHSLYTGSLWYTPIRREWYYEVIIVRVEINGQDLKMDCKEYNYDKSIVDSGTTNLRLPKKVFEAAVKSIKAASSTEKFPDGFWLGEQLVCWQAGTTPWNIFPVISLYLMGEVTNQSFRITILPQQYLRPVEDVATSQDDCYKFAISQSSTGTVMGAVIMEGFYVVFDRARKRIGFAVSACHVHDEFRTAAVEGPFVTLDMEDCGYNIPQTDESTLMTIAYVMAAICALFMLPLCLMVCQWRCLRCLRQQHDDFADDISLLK
Method in brief: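 Recombinant BACE1 (SF9 extract) incubated with compound and fluorescent substrate, 1 h. Plates carried positive and DMSO negative controls. Initial single dose 25 uM, duplicate; confirmation by concentration series.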

[10] = molecular target: human AKT serine/threonine Kinase 2 (AKT2), AKT2 (gene 208) (UniProt P31751); test: NVS_ENZ_hAKT2: NovaScreen (NVS) Enzymatic Assay for human AKT serine/threonine Kinase 2 (AKT2) (AID 2283141)
Sequence of human AKT serine/threonine Kinase 2 (AKT2), AKT2 (gene 208) (P31751 whole entry, looked up): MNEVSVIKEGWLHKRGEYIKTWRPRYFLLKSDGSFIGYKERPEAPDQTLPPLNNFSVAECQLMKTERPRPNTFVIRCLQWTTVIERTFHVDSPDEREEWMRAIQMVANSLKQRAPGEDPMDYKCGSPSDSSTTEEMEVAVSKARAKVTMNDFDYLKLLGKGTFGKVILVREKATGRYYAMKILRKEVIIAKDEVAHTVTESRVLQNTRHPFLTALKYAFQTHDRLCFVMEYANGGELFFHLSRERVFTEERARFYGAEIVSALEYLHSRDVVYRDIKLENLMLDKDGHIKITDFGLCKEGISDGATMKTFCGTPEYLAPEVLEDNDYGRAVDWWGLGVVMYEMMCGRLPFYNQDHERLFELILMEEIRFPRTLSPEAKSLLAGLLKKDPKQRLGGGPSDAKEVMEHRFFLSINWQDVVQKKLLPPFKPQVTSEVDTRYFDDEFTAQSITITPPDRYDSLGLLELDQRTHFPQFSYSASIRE
Method in brief: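 Cell-free fluorescence/electrophoretic mobility shift readout of recombinant human AKT2 activity, 1 h after chemical dosing. Duplicate primary screen at 25 uM, then singleton concentration-response up to 50 uM; loss of signal versus DMSO baseline.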

[11] = molecular target: rat CYP2C13, Cyp2c13 (gene 171521) (UniProt P20814); test: NVS_ADME_rCYP2C13: NovaScreen (NVS) CYP450-related Enzyme Activity (ADME) Assay for rat CYP2C13 (AID 2283121)
Sequence of rat CYP2C13, Cyp2c13 (gene 171521) (P20814 whole entry, looked up): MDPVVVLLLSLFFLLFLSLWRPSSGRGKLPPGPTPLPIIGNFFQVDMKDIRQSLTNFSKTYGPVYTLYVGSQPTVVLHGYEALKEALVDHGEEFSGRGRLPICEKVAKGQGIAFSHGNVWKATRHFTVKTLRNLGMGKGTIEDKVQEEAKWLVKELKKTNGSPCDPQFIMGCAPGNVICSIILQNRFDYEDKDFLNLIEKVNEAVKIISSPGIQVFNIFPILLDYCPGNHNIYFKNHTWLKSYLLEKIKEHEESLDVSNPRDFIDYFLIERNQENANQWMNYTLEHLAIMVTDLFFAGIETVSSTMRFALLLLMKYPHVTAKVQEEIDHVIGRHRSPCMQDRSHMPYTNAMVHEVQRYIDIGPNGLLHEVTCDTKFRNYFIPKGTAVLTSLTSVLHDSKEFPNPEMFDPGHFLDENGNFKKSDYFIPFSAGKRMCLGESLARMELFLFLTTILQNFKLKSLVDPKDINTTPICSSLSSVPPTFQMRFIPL
Method in brief: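 Recombinant rat CYP2C13 with fluorogenic substrate, 0.75 h cell-free incubation; primary screen in duplicate at 10 uM, actives followed in concentration series. Fluorescence loss relative to acetonitrile control indicates inhibition.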

[12] = system: rat CYP2B1, gene 24300; test: NVS_ADME_rCYP2B1: NovaScreen (NVS) CYP450-related Enzyme Activity (ADME) Assay for rat CYP2B1 (AID 2283117)
Method in brief: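 Recombinant rat CYP2B1 with fluorogenic substrate, read at 0.75 h. Primary screen in duplicate at 10 uM; compounds meeting threshold (e.g., 30% inhibition) re-run in concentration-response up to 20 uM. Fitted against acetonitrile control.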

[13] = system: rat CYP2C6, gene 293989; test: NVS_ADME_rCYP2C6: NovaScreen (NVS) CYP450-related Enzyme Activity (ADME) Assay for rat CYP2C6 (AID 2283120)
Method in brief: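 Cell-free recombinant rat CYP2C6 with fluorogenic substrate, read by fluorescence 1 h after dosing; acetonitrile as negative control. Primary screen at 10 uM in duplicate, actives then in concentration-response up to 20 uM.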

[14] = molecular target: rat CYP2D1, Cyp2d1 (gene 266684) (UniProt P10633); test: NVS_ADME_rCYP2D1: NovaScreen (NVS) CYP450-related Enzyme Activity (ADME) Assay for rat CYP2D1 (AID 2283122)
Method in brief: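 Cell-free fluorescence enzyme-activity assay on extracted rat CYP2D1 protein, read 0.75 h after dosing. Primary screen in duplicate at 10 uM; qualifying chemicals then run in concentration-response to 20 uM max, loss-of-signal versus acetonitrile baseline.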

[15] = molecular target: rat CYP2D2, Cyp2d26 (gene 25053) (UniProt P10634); test: NVS_ADME_rCYP2D2: NovaScreen (NVS) CYP450-related Enzyme Activity (ADME) Assay for rat CYP2D2 (AID 2283124)
Sequence of rat CYP2D2, Cyp2d26 (gene 25053) (P10634 whole entry, looked up): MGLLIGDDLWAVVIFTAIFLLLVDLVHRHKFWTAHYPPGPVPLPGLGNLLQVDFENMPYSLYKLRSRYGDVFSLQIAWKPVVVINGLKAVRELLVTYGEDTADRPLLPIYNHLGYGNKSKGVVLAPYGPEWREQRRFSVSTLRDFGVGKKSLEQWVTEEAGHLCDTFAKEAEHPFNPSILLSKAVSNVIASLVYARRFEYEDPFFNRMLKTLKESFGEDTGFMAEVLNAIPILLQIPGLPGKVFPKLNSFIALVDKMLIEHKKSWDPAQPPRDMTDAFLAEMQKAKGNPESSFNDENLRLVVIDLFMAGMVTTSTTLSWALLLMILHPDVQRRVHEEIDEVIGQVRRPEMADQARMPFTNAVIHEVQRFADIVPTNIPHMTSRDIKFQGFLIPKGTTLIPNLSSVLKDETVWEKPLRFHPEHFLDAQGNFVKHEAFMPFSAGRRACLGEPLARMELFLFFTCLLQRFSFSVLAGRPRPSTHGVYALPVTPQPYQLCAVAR
Method in brief: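 Recombinant rat CYP2D2 in a cell-free fluorogenic activity assay, fluorescence read 0.75 h after dosing. Primary screen in duplicate at 10 uM; actives re-run singly in concentration-response to 20 uM, relative to acetonitrile.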

[16] = molecular target: rat CYP3A2, Cyp3a2 (gene 266682) (UniProt P05183); test: NVS_ADME_rCYP3A2: NovaScreen (NVS) CYP450-related Enzyme Activity (ADME) Assay for rat CYP3A2 (AID 2283128)
Sequence of rat CYP3A2, Cyp3a2 (gene 266682) (P05183 whole entry, looked up): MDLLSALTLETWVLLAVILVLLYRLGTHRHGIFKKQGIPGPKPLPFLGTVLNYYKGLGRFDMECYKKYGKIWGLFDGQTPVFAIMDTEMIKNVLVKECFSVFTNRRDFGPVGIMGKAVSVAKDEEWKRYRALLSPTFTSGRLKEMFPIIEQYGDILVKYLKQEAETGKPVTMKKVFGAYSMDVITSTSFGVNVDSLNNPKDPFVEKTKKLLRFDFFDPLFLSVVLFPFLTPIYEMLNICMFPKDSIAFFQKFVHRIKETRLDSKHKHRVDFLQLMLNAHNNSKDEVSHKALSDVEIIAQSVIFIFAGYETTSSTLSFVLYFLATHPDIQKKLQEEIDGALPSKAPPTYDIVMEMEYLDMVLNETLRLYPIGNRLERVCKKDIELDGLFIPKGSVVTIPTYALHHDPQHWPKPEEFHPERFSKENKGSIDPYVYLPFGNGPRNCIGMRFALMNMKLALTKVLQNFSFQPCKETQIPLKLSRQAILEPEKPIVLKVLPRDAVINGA
Method in brief: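 Cell-free rat CYP3A2 enzyme assay with fluorescent substrate, read 0.5 h after dosing. Primary duplicate screen at 10 uM; actives run in concentration-response up to 20 uM, relative to acetonitrile baseline.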

[17] = molecular target: rat CYP2C12, Cyp2c12 (gene 25011) (UniProt P11510); test: NVS_ADME_rCYP2C12: NovaScreen (NVS) CYP450-related Enzyme Activity (ADME) Assay for rat CYP2C12 (AID 2283119)
Sequence of rat CYP2C12, Cyp2c12 (gene 25011) (P11510 whole entry, looked up): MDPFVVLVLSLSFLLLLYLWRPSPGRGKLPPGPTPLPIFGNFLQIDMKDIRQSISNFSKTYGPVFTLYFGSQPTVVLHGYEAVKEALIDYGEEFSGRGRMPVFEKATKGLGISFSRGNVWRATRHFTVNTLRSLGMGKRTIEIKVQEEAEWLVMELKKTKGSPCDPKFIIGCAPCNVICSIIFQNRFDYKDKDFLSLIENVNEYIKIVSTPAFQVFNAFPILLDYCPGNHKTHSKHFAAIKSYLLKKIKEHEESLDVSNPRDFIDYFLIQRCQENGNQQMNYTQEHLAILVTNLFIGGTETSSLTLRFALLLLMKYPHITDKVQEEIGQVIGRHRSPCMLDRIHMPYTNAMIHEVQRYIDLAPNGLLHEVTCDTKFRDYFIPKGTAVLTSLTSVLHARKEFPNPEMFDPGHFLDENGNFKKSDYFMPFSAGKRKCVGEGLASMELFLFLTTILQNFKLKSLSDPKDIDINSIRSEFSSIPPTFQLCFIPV
Method in brief: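 Cell-free recombinant rat CYP2C12 activity read by fluorescence 0.5 h after dosing; loss of signal versus acetonitrile control. Primary screen in duplicate at 10 uM; actives then run in concentration-response format.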

[18] = molecular target: Caspase-3 (Homo sapiens) (UniProt P42574); test: NVS_ENZ_hCASP3: NovaScreen (NVS) Enzymatic Assay for human Caspase 3 (CASP3) (AID 2283139)
Method in brief: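 Recombinant human caspase-3 from E. coli with a fluorogenic substrate, read by fluorescence 1 h after dosing. Primary screen in duplicate at 25 uM. Actives (for example ≥30% inhibition) rerun as concentration-response up to 50 uM.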

Measured: AC50

O=S(=O)(O)C(F)(F)C(F)(F)C(F)(F)C(F)(F)C(F)(F)C(F)(F)C(F)(F)C(F)(F)F
inactive: [2] | [4] | [5]
active: [1] 0.0854 µM | [3] 15.7 µM and 5.63 µM | [6] 24.7 µM | [7] 26.7 µM [middle of 4 runs] | [8] 46.7 µM | [9] 2.29 µM and 2.36 µM and 8.91 µM

Cc1cc(C)nc(NC(=O)NS(=O)(=O)c2ccccc2C(=O)OC2COC2)n1
inactive: [10]

CCC(C)(NC(=O)c1cc(Cl)c(C)c(Cl)c1)C(=O)CCl (stereo not given)
inactive: [11]

CC1(C)C(C=C(Cl)Cl)C1C(=O)OC(C#N)c1ccc(F)c(Oc2ccccc2)c1 (stereo not given)
active: [9] 3.31 µM
inactive: [4]

Oc1ccc(Cl)cc1Cc1ccccc1
inactive: [3] | [7] | [8]
active: [12] 6.42 µM | [1] 7.16 µM | [13] 5.19 µM | [11] 6.35 µM | [14] 10 µM | [15] 5.11 µM | [2] 8.2 µM | [9] 18.9 µM [middle of 6 runs]

CC[C@H](C)[C@H]1O[C@]2(C=C[C@@H]1C)C[C@@H]1C[C@@H](C/C=C(\C)[C@@H](O[C@H]3C[C@H](OC)[C@@H](O[C@H]4C[C@H](OC)[C@@H](O)[C@H](C)O4)[C@H](C)O3)[C@@H](C)/C=C/C=C3\CO[C@@H]4[C@H](O)C(C)=C[C@@H](C(=O)O1)[C@]34O)O2 (tested in a mixture with another compound)
active: [11] 10 µM | [15] 2.23 µM | [2] 8.86 µM | [3] 31.2 µM
inactive: [12]

Oc1cc(Cl)ccc1Oc1ccc(Cl)cc1Cl
inactive: [3] | [6] | [9]
active: [15] 10 µM | [9] 25.5 µM and 28.2 µM and 7.92 µM | [10] 41.4 µM

COc1nn(CSP(=S)(OC)OC)c(=O)s1
active: [12] 2.65 µM | [1] 0.564 µM | [13] 0.258 µM | [2] 4.25 µM | [16] 0.774 µM

O=C(NC(=O)c1c(F)cccc1F)Nc1ccc(OC(F)(F)C(F)OC(F)(F)F)c(Cl)c1 (stereo not given)
inactive: [17]

CC(C)(C)C(O)C(Oc1ccc(Cl)cc1)n1cncn1 (stereo not given)
active: [12] 5.58 µM | [1] 4.45 µM | [11] 1.3 µM | [2] 5.65 µM | [16] 8.09 µM
inactive: [3] | [6]

C[C@H]1[C@H](c2ccc(Cl)cc2)SC(=O)N1C(=O)NC1CCCCC1
inactive: [18]

CC(C)(C)C(O)/C(=C\c1ccc(Cl)cc1Cl)n1cncn1 (stereo not given)
active: [12] 0.0164 µM | [1] 0.369 µM | [17] 1.25 µM | [11] 0.281 µM | [14] 0.603 µM | [15] 0.837 µM | [2] 0.631 µM | [16] 0.669 µM

O=C1c2ccccc2C(=O)N1SC(Cl)(Cl)Cl
inactive: [17] | [18]

O=C(O)C(F)(F)C(F)(F)C(F)(F)C(F)(F)C(F)(F)C(F)(F)C(F)(F)F
inactive: [2] | [4] | [6] | [7] | [10]
active: [9] 3.58 µM and 1.2 µM
